Here are results for 59 compounds from PubChem BioAssay AID777 (Sanford-Burnham Center for Chemical Genomics, 2007).

Out of some 96,000 compounds screened, about 19,000 (20%) were called active. These entries were drawn from the full list. Values without a mark were called inactive.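 How the source made its calls: active means blocking of liver enzyme CYP2C9 beyond about 50% at 5 µM (limit read from the data); inactive means the rest.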

Sequence of Cytochrome P450 2C9 (Homo sapiens) (P11712 whole entry, looked up): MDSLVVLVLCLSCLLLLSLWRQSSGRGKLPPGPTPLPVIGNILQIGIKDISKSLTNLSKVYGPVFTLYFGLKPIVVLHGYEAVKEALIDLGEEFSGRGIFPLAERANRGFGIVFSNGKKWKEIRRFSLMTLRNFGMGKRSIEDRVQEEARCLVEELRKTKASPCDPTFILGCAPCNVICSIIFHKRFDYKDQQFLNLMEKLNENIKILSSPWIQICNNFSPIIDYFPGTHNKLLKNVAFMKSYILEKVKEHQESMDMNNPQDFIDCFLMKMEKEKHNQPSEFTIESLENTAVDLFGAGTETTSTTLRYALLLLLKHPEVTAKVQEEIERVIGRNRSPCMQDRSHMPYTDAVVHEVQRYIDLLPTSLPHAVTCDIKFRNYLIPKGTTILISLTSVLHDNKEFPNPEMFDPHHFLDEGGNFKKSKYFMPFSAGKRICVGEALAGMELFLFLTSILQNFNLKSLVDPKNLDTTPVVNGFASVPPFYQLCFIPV

This experiment concerns the target Cytochrome P450 2C9 (Homo sapiens) (UniProt P11712). The experiment in a line: blockers of cytochrome P450 2C9 activity – biochemical, luminescence, ADME assay, primary screen (AID 777). The note with it: CYP2C9 Supersomes, luciferin-H conversion, at 5 µM, active compounds read high.
As usually defined, the inhibition is the relative decrease from the control value, in per cent. As for `Cc1ccsc1/C=C1\SC(N2CCOCC2)=NC1=O`, the inhibition is -18%.
Next, `CN(C)S(=O)(=O)c1ccc(Oc2ccc(S(=O)(=O)N(C)C)cc2)cc1`: 13.3%; `Cc1cc(C)cc(N(CC(=O)NCC2CCCO2)S(=O)(=O)c2c(C)noc2C)c1` (centres undefined): 64.1% (active).
Take `COC(=O)C(C)n1cnc2c(nnn2-c2cccc(Cl)c2)c1=O` (centres undefined): the inhibition was 1.7%.
In the case of `O=C(Nc1ccccc1)OCc1cn(-c2ccc(Cl)cc2)nn1` it was 41.6%; in that of `N#CC1=C(SCc2ccc(C#N)cc2)N=C(N)C(c2nc(-c3ccccc3)cs2)C12CCCCC2` (centres undefined), 98.6% (active); in that of `O=C1CSC(c2ccc(Cl)cc2)N1` (centres undefined), -1%.
Regarding `CCCOc1ccc(NC(=O)C2CCCNC2=O)cc1` (centres undefined), the inhibition is 1.9%.
In the case of `O=C(NC1CCCCC1)C1CC(=O)N(CCc2ccccc2)C1` (centres undefined) it was -4.8%; in that of `COc1ccccc1-c1cc(C(=O)NCCCn2ccnc2)no1`, -25.8%.
Take `CCC(=O)NC(NCC1CCCO1)C(Cl)(Cl)Cl` (centres undefined): the inhibition was 15.6%.
In the case of `CCn1c(C)nc2c1C(=O)c1ccccc1C2=O` it was -0.9%; in that of `CN1CCC2(CC1)NC(=O)NC2=O`, -9.5%.
In the case of `CCC(=O)Nc1cccc(NC(=O)CSc2nnc(-c3ccc(NS(C)(=O)=O)cc3)n2C)c1` it was 51.3% (active); in that of `Cc1nc(NC(CC(C)C)C(=O)O)c2nc(C)oc2n1` (centres undefined), 15.1%.
In the case of `CCCC(O)(c1ccc(OC)cc1)C(CN(C)C)c1ccccc1` (centres undefined) it was -8.2%; in that of `COc1ccc(C(=O)NCCc2ccc(S(N)(=O)=O)cc2)cc1OC`, -6.7%.
Regarding `CCCc1ccc(-c2c(C)sc(NC(=O)c3ccnn3C)c2C#N)cc1`, the inhibition was 43.6%.
In the case of `C=CCn1c(SCc2csc(C)n2)nc2scc(-c3ccc(C)o3)c2c1=O` it was 48%; in that of `O=C(COc1ccc(F)cc1)N(CC1=CCS(=O)(=O)C1)c1ccccc1`, -18.6%; in that of `CN1CCN(c2ccc(NC(=O)COc3ccc(Cl)cc3Cl)cc2)CC1`, -16.8%.
Next, `Cc1cc(NC(=O)c2cc(-c3cccs3)on2)nn1Cc1ccc(Cl)cc1`: -17.2%.
Next, `N/C(=N\OC(=O)c1cc(-c2ccccc2)nc2ccccc12)c1ccncc1`: 97.7% (active); `COc1cc(OC)cc(C(=O)NC2CCN(C(=O)N3c4ccccc4Sc4ccccc43)CC2)c1`: 41.4%; `O/N=C(\c1ccc2c(c1)OCCO2)C1CCCCC1`: 35.2%.
Take `O=C(Nn1cc(C(=O)N2CCN(c3ccccc3F)CC2)c2ccccc2c1=O)c1cnccn1`: the inhibition is 20.7%.
Next, `CCc1ccc(N(CC)c2ncnc3nc[nH]c23)cc1`: 3.4%; `COC(=O)c1ccccc1NC(=O)CSc1ccccn1`: -10.9%.
On to `CCCS(=O)(=O)C(=C1Nc2ccccc2N1)S(=O)(=O)CCC`, for which the inhibition was 8.7%.
Take `COc1ccc(OC)c(NC(=O)Cn2c(=O)oc3ccccc32)c1`: the inhibition is 26.9%.
Regarding `CCOC(=O)N1CCC(C(N)=O)CC1`, the inhibition is -7.1%.
Turning to `O=c1[nH]c(-c2cccs2)nc2ccccc12`, the inhibition is 3.1%.
In the case of `COc1ccc(-n2c(SCC(=O)NCc3ccco3)nnc2-c2c[nH]c3ccccc23)cc1` it was 58.8% (active); in that of `COc1ccccc1NC(=O)c1ccc2nc(N3C(=O)CCC3=O)sc2c1`, -32%; in that of `O=C(NCCCCO)C(F)(F)C(F)(F)C(F)(F)C(=O)NCCCCO`, -24.7%.
Regarding `Cc1cc(C)n(-c2ccc(Cl)c(C(=O)O)n2)n1`, the inhibition is -21%.
In the case of `Cc1cc2ccccc2n1CCNC(=O)COc1ccc2ccccc2c1`, the inhibition is 33.5%.
For `O=C(/C=C\NCC(=O)c1ccccc1)c1ccccc1`, the inhibition was 12.9%.
In the case of `COc1ccc(Nc2nc(-c3ccccc3)cs2)cc1`, the inhibition was 31.7%.
Regarding `CCOc1ccc(NCCC(=O)c2ccc3c(c2)OCO3)cc1`, the inhibition is 63.8% (active).
Next, `Cn1c(C(=O)N2CCC(C(N)=O)CC2)cc2c(=O)n(C)c3ccccc3c21`: -6.8%; `Cc1ccc(Oc2ccc3c(c2)C(=O)N(c2cccc4cccnc24)C3=O)cc1`: -11.5%; `N#C/C(=C(/O)COc1cccc2ccccc12)c1nc2ccccc2[nH]1`: -6.1%.
Next, `COc1ccc(NC(=O)CSc2nc(N)c(-c3ccccc3)c(=O)[nH]2)cc1`: 3.1%; `O=C1Nc2ccccc2C12Nc1ccccc1S2` (centres undefined): 37.5%.
`COc1ccc2[nH]cc(/C=C(/C#N)S(=O)(=O)c3ccccc3)c2c1`: the inhibition was 95.4% (active).
Take `COCCCNC(=O)C1CC(=O)N(c2ccc(C)cc2)C1` (centres undefined): the inhibition is -1.7%.
In the case of `O=c1c(-c2ccc3c(c2)OCCO3)c(C(F)(F)F)oc2cc(O)cc(O)c12` it was 87.3% (active); in that of `O=C(Nc1nnc(CCc2ccccc2)s1)C1CCCO1` (centres undefined), 16.3%; in that of `CC(C)c1ccc(-c2nn[nH]n2)cc1`, 9.2%.
In the case of `O=C1/C(=C\Nc2ccccc2)CCN1c1ncccn1`, the inhibition was 3.1%.
Next, `Cc1cc(NC(=O)CSc2nnc(-c3ccc(Cl)s3)o2)no1`: 18.4%.
Regarding `CC(C)CCSc1ncnc2c1oc1nc3c(cc12)COC(C)(C)C3`, the inhibition is 55.7% (active).
With `CCOc1cc2[nH]c(=S)n(CCN3CCCCC3C)c(=O)c2cc1OCC` (centres undefined), the inhibition was 17.7%.
For `COc1ccc(S(=O)(=O)N2CCN(c3ncnc4c(-c5ccccc5)nsc34)CC2)cc1`, the inhibition was 51.9% (active).
Next, `CCn1nnc(NC(=O)c2cc(Cl)c(OC)c(Cl)c2)n1`: -1.7%.
Next, `Cc1cc([N+](=O)[O-])ccc1NCc1cccc([N+](=O)[O-])c1`: -1.6%; `Cc1ccc(-n2ncc3c(N4CCN(c5ccc(F)cc5)CC4)ncnc32)c(C)c1`: -9.7%; `O=C1CC(Cc2ccccc2)C(=O)N1c1ccc(Cl)cn1` (centres undefined): 20.3%.
